# Source: the supplement of paper PMC8728848
# This is one part of a sample in which the strongest signals are shown more often than they occur.
# B1: Cohesin-hDCIR (Homo sapiens) (protein)
# chain: LDDLDAVRIKVDTVNAKPGDTVRIPVRFSGIPSKGIANCDFVYSYDPNVLEIIEIEPGDIIVDPNPDKSFDTAVYPDRKIIVFLFAEDSGTGAYAITKDGVFATIVAKVKEGAPNGLSVIKFVEVGGFANNDLVEQKTQFFDGGANVGDTTEPATPTTPVTTPTTTDDLDAASQKYSQLLEKKTTKELVHTTLECVKKNMPVEETAWSCCPKNWKSFSSNCYFISTESASWQDSEKDCARMEAHLLVINTQEEQDFIFQNLQEESAYFVGLSDPEGQRHWQWVDQTPYNESSTFWHPREPSDPNERCVVLNFRKSPKRWGWNDVNCLGPQRSVCEMMKIHLHHHHHH
# How the values were obtained:
# Experiment in all cases: glycan array binding signal (z-score within array); higher = stronger binding
# Conditions in all cases: glycan notation: IUPAC condensed, linker removed
# [1] = target: Fuc(a1-2)Gal(b1-4)GlcNAc(b1-6)GalNAc
# Summary of the method: (§1)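 The binding signal is a Z-score computed within each array. Data were drawn from 3228 arrays in the Consortium for Functional Glycomics database, restricted to those with a known protein sequence. Scores were averaged over arrays of the same protein sequence at different concentrations or buffers, and over linkers, and negative values can be taken as non-binding.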
# [2] = target: Fuc(a1-2)[Gal(a1-3)]Gal(b1-4)GlcNAc(b1-3)GalNAc
# Summary of the method: as §1
# [3] = target: Fuc(a1-2)[GalNAc(a1-3)]Gal(b1-4)GlcNAc(b1-6)GalNAc
# Summary of the method: as §1
# [4] = target: Fuc(a1-2)[GalNAc(b1-3)]Gal
# Summary of the method: as §1
# [5] = target: Fuc(a1-3)[GalNAc(b1-4)]GlcNAc6S
# Summary of the method: as §1
# Gal(a1-3)Gal(b1-4)GlcNAc = target: Gal(a1-3)Gal(b1-4)GlcNAc
# Summary of the method: as §1
# [6] = target: Gal(a1-3)Gal(b1-4)GlcNAc(b1-6)GalNAc
# Summary of the method: as §1
# [7] = target: Gal(b1-3)GlcNAc(b1-3)Gal(b1-4)[Fuc(a1-3)]GlcNAc(b1-6)[Gal(b1-3)GlcNAc(b1-3)]Gal(b1-4)Glc
# Summary of the method: as §1
# [8] = target: Gal(b1-4)GlcNAc(b1-3)Gal(b1-3)GalNAc
# Summary of the method: as §1
# [9] = target: Gal(b1-4)GlcNAc(b1-3)Gal(b1-4)GlcNAc(b1-3)Gal(b1-4)GlcNAc(b1-3)Gal(b1-4)GlcNAc(b1-2)Man(a1-3)[Gal(b1-4)GlcNAc(b1-3)Gal(b1-4)GlcNAc(b1-3)Gal(b1-4)GlcNAc(b1-3)Gal(b1-4)GlcNAc(b1-2)Man(a1-6)]Man(b1-4)GlcNAc(b1-4)[Fuc(a1-6)]GlcNAc
# Summary of the method: as §1
# [10] = target: Gal(b1-4)GlcNAc(b1-3)Gal(b1-4)GlcNAc(b1-3)Gal(b1-4)GlcNAc(b1-3)Gal(b1-4)GlcNAc(b1-3)Gal(b1-4)GlcNAc(b1-3)Gal(b1-4)GlcNAc(b1-2)Man(a1-3)[Gal(b1-4)GlcNAc(b1-3)Gal(b1-4)GlcNAc(b1-3)Gal(b1-4)GlcNAc(b1-3)Gal(b1-4)GlcNAc(b1-3)Gal(b1-4)GlcNAc(b1-3)Gal(b1-4)GlcNAc(b1-2)Man(a1-6)]Man(b1-4)GlcNAc(b1-4)GlcNAc
# Summary of the method: as §1
# [11] = target: Gal(b1-4)GlcNAc(b1-3)Gal(b1-4)[Fuc(a1-3)]GlcNAc(b1-3)Gal(b1-4)[Fuc(a1-3)]GlcNAc
# Summary of the method: as §1
# [12] = target: Gal(b1-4)GlcNAc(b1-3)[Gal(b1-4)GlcNAc(b1-6)]Gal(b1-4)GlcNAc
# Summary of the method: as §1
# [13] = target: Gal3S(b1-4)[Fuc(a1-3)]Glc6S
# Summary of the method: as §1
# [14] = target: Gal3S(b1-4)[Fuc(a1-3)]GlcNAc6S
# Summary of the method: as §1
# GalNAc(a1-3)Gal = target: GalNAc(a1-3)Gal
# Summary of the method: as §1
# GalNAc(b1-3)Gal = target: GalNAc(b1-3)Gal
# Summary of the method: as §1
# [15] = target: GalNAc(b1-3)Gal(a1-4)Gal(b1-4)GlcNAc(b1-3)Gal(b1-4)Glc
# Summary of the method: as §1
# [16] = target: GalNAc(b1-3)Gal(a1-6)Gal(b1-4)Glc
# Summary of the method: as §1
# GalNAc(b1-4)GlcNAc6S = target: GalNAc(b1-4)GlcNAc6S
# Summary of the method: as §1
# GalNAc4S6S(b1-4)GlcNAc = target: GalNAc4S6S(b1-4)GlcNAc
# Summary of the method: as §1
# [17] = target: Glc(a1-6)Glc(a1-6)Glc(a1-6)Glc
# Summary of the method: as §1
# [18] = target: GlcNAc(a1-4)Gal(b1-4)GlcNAc(b1-3)Gal(b1-4)Glc
# Summary of the method: as §1
# [19] = target: GlcNAc(b1-3)Gal(b1-4)GlcNAc(b1-3)Gal(b1-4)GlcNAc(b1-3)Gal(b1-4)GlcNAc(b1-3)Gal(b1-4)GlcNAc(b1-2)[GlcNAc(b1-3)Gal(b1-4)GlcNAc(b1-3)Gal(b1-4)GlcNAc(b1-3)Gal(b1-4)GlcNAc(b1-3)Gal(b1-4)GlcNAc(b1-6)]Man(a1-6)[GlcNAc(b1-3)Gal(b1-4)GlcNAc(b1-3)Gal(b1-4)GlcNAc(b1-3)Gal(b1-4)GlcNAc(b1-3)Gal(b1-4)GlcNAc(b1-2)Man(a1-3)]Man(b1-4)GlcNAc(b1-4)[Fuc(a1-6)]GlcNAc
# Summary of the method: as §1
# [20] = target: GlcNAc(b1-3)Gal(b1-4)GlcNAc(b1-6)[GlcNAc(b1-3)Gal(b1-3)]GalNAc
# Summary of the method: as §1
# GlcNAc(b1-3)GalNAc = target: GlcNAc(b1-3)GalNAc
# Summary of the method: as §1
# [21] = target: GlcNAc(b1-3)[GlcNAc(b1-6)]GalNAc
# Summary of the method: as §1
# GlcNAc(b1-6)GalNAc = target: GlcNAc(b1-6)GalNAc
# Summary of the method: as §1
# [22] = target: Kdn(a2-3)Gal(b1-4)[Fuc(a1-3)]GlcNAc
# Summary of the method: as §1
# Man(a1-6)Man = target: Man(a1-6)Man
# Summary of the method: as §1
# [23] = target: Neu5Ac(a2-3)Gal(b1-3)GalNAc(b1-4)[Neu5Ac(a2-8)Neu5Ac(a2-3)]Gal(b1-4)Glc
# Summary of the method: as §1
# [24] = target: Neu5Ac(a2-3)Gal(b1-3)GalNAc6S
# Summary of the method: as §1
# [25] = target: Neu5Ac(a2-3)Gal(b1-3)GlcNAc(b1-2)Man
# Summary of the method: as §1
# [26] = target: Neu5Ac(a2-3)Gal(b1-3)GlcNAc(b1-2)Man(a1-3)[Neu5Ac(a2-3)Gal(b1-3)GlcNAc(b1-2)Man(a1-6)]Man(b1-4)GlcNAc(b1-4)GlcNAc
# Summary of the method: as §1
# [27] = target: Neu5Ac(a2-3)Gal(b1-4)GlcNAc(b1-2)Man(a1-3)[GlcNAc(b1-4)][Neu5Ac(a2-3)Gal(b1-4)GlcNAc(b1-2)Man(a1-6)]Man(b1-4)GlcNAc(b1-4)GlcNAc
# Summary of the method: as §1
# [28] = target: Neu5Ac(a2-3)Gal(b1-4)GlcNAc(b1-2)[Neu5Ac(a2-3)Gal(b1-4)GlcNAc(b1-4)]Man(a1-3)[GlcNAc(b1-4)][Neu5Ac(a2-3)Gal(b1-4)GlcNAc(b1-2)[Neu5Ac(a2-3)Gal(b1-4)GlcNAc(b1-6)]Man(a1-6)]Man(b1-4)GlcNAc(b1-4)GlcNAc
# Summary of the method: as §1
# [29] = target: Neu5Ac(a2-3)Gal(b1-4)GlcNAc(b1-3)[Neu5Ac(a2-3)Gal(b1-4)GlcNAc(b1-6)]GalNAc
# Summary of the method: as §1
# [30] = target: Neu5Ac(a2-3)Gal(b1-4)GlcNAc6S
# Summary of the method: as §1
# [31] = target: Neu5Ac(a2-3)Gal(b1-4)[Fuc(a1-3)]GlcNAc
# Summary of the method: as §1
# [32] = target: Neu5Ac(a2-3)Gal(b1-4)[Fuc(a1-3)]GlcNAc(b1-6)[Gal(b1-3)]GalNAc
# Summary of the method: as §1
# [33] = target: Neu5Ac(a2-3)Gal6S(b1-4)GlcNAc
# Summary of the method: as §1
# Neu5Ac(a2-8)Neu5Ac = target: Neu5Ac(a2-8)Neu5Ac
# Summary of the method: as §1
# [34] = target: Neu5Gc(a2-3)Gal(b1-3)GlcNAc
# Summary of the method: as §1
binder,measurement,setting,value
B1,glycan array binding signal (z-score),[1],5.99
same,glycan array binding signal (z-score),[2],-0.635
same,glycan array binding signal (z-score),[3],5.33
same,glycan array binding signal (z-score),[4],3.31
same,glycan array binding signal (z-score),[5],0.081
same,glycan array binding signal (z-score),Gal(a1-3)Gal(b1-4)GlcNAc,-0.455
same,glycan array binding signal (z-score),[6],5.08
same,glycan array binding signal (z-score),[7],-0.655
same,glycan array binding signal (z-score),[8],-0.458
same,glycan array binding signal (z-score),[9],2.82
same,glycan array binding signal (z-score),[10],-0.417
same,glycan array binding signal (z-score),[11],-0.584
same,glycan array binding signal (z-score),[12],-0.335
same,glycan array binding signal (z-score),[13],-0.343
same,glycan array binding signal (z-score),[14],3.25
same,glycan array binding signal (z-score),GalNAc(a1-3)Gal,1.17
same,glycan array binding signal (z-score),GalNAc(b1-3)Gal,3.75
same,glycan array binding signal (z-score),[15],4.3
same,glycan array binding signal (z-score),[16],5.47
same,glycan array binding signal (z-score),GalNAc(b1-4)GlcNAc6S,0.86
same,glycan array binding signal (z-score),GalNAc4S6S(b1-4)GlcNAc,-0.659
same,glycan array binding signal (z-score),[17],-0.038
same,glycan array binding signal (z-score),[18],-0.696
same,glycan array binding signal (z-score),[19],-0.597
same,glycan array binding signal (z-score),[20],-0.546
same,glycan array binding signal (z-score),GlcNAc(b1-3)GalNAc,-0.415
same,glycan array binding signal (z-score),[21],-0.401
same,glycan array binding signal (z-score),GlcNAc(b1-6)GalNAc,4.02
same,glycan array binding signal (z-score),[22],-0.218
same,glycan array binding signal (z-score),Man(a1-6)Man,3.2
same,glycan array binding signal (z-score),[23],-0.554
same,glycan array binding signal (z-score),[24],1.41
same,glycan array binding signal (z-score),[25],-0.373
same,glycan array binding signal (z-score),[26],-0.312
same,glycan array binding signal (z-score),[27],-0.66
same,glycan array binding signal (z-score),[28],-0.508
same,glycan array binding signal (z-score),[29],0.114
same,glycan array binding signal (z-score),[30],-0.518
same,glycan array binding signal (z-score),[31],-0.342
same,glycan array binding signal (z-score),[32],-0.187
same,glycan array binding signal (z-score),[33],-0.608
same,glycan array binding signal (z-score),Neu5Ac(a2-8)Neu5Ac,-0.297
same,glycan array binding signal (z-score),[34],-0.174
